Screening results as filed in PubChem.
KinaseGlo FLuc = Counterscreen for Luciferase (Kinase-Glo TM) Inhibition | Kinase-Glo luciferase, ATP luminescence, 8 min | Potency, µM (top dose mostly 38.3 µM), without a hit: at the top dose activity change, negative = inhibition, actives largely listed as inhibitors | 200,000 tested, 0.28% active | AID 1379, 2008; note: nearly all actives have a fitted effect of over 60% in size
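Substrate mix (final 50 mM imidazole pH 7.2, 50 mM KCl, 7 mM MgCl2, 10 uM ATP, 0.01% Tween 20, 0.05% BSA) plus pin-tool compound, then Kinase-Glo detection mix; 8 min ambient, luminescence read.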
Lamin A splicing = qHTS Assay for Modulators of Lamin A Splicing. Potency, µM (titrated, usually from 46.1 µM), inactives show top-dose ratio change, negative = inhibition, hits mostly inhibitors. 200,000 tested, 0.01% active. HeLa LMNA splicing GFP/RFP minigene ratio, 48 h. AID 1487, 2009; active = well fitted inhibition curve with a large enough effect in the signal ratio, with a control signal flat, not every such curve was filed as active; inconclusive = small, poorly fitted or top-dose-only effect, or effect the other way, or a change in a side signal; the % refers to the signal ratio
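S3 HeLa stable clones carrying a lamin A-EGFP splicing minigene plus DsRed2 were seeded at 600 cells/well in Opti-MEM with 2% FBS, pin-dosed and incubated 48 h at 37°C. Acumen cytometry (488 nm) gave the GFP/RFP total-intensity ratio.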
HPGD block = qHTS Assay for Inhibitors of HPGD (15-Hydroxyprostaglandin Dehydrogenase). purified HPGD, NADH fluorescence kinetic, PGE2 substrate. Potency, µM, without a hit: at the top dose activity change, negative = inhibition, most hits filed as inhibitors. 150,000 tested, 4.3% active. AID 894, 2007; active = well fitted inhibition curve with a large enough effect, not every such curve was filed as active; inconclusive = small, poorly fitted or top-dose-only effect, or another doubt; inactive = no such curve, though single readings can be large or run the other way
Target sequence (P15428 whole entry, looked up): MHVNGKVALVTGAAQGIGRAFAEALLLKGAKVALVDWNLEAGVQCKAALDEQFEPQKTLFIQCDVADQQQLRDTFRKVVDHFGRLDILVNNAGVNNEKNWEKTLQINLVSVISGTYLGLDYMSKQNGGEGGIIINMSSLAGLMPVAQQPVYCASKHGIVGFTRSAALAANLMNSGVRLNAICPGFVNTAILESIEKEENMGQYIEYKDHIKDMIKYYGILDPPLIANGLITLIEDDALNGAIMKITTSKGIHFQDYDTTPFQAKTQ
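20 nM HPGD preincubated 15 min at room temperature with compound in 50 mM Tris-HCl pH 8, 0.01% Tween 20. Started with 1 mM NAD+ and 30 uM prostaglandin E2; NADH fluorescence (360/450 nm) read 5 times over 30-s intervals, last minus first.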
ALDH1A1 inh = qHTS Assay for Inhibitors of Aldehyde Dehydrogenase 1 (ALDH1A1) | Purified ALDH1A1, NADH fluorescence, propionaldehyde substrate | Potency, µM (doses to about 75.3 µM), inactives show at the highest dose activity, negative = inhibition, most hits filed as inhibitors | Aldehyde dehydrogenase 1A1 (Homo sapiens), P00352 | 220,000 tested, 7.3% active; active = well fitted inhibition curve with a large enough effect, not every such curve was filed as active; inconclusive = small, poorly fitted or top-dose-only effect, or another doubt; inactive = no such curve, though single readings can be large or run the other way;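 note: plate controls were no enzyme wells and a reference inhibitor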
Target sequence (P00352 whole entry, looked up): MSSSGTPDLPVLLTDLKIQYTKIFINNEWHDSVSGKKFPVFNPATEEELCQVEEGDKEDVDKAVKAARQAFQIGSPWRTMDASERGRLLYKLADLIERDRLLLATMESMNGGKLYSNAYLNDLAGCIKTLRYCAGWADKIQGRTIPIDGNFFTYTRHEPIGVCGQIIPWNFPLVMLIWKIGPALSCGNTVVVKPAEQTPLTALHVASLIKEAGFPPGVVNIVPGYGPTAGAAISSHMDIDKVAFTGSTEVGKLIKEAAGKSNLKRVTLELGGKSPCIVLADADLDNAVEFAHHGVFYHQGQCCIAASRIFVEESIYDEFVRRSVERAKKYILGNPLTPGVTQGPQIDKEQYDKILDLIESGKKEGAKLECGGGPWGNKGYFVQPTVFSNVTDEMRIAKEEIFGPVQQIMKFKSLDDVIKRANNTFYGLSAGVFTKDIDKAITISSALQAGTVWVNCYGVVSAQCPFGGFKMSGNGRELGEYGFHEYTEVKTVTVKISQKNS
IMPase Li inh = qHTS Assay for Identifying the Cell-Membrane Permeable IMPase Inhibitors: Potentiation with Lithium; CHO-M1 cells, IP1 TR-FRET (IP-One), carbachol + lithium; Potency, µM (series often up to 59.4 µM), inactives show at the highest dose activity, negative = IMPase inhibition, hits mostly inhibitors; 210,000 tested, 0.35% active;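 note: IP1 builds up when IMPase is blocked and the TR-FRET signal falls; plate controls were basal vehicle for no effect and high inhibitor control for full effect; nearly all actives have a fitted effect of over 50% in size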
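Test compounds were applied to CHO-M1 cells previously cultured for 16–30 h at 2000 per well. A small lithium amount accompanied them; after 30 min at 37C, IP1 was quantified by TR-FRET.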
* hit, by the source's call; ? = inconclusive; · = not tested or not shown; [ ] = remark or other dose. Shown are actives, neighbours in structure and some others; about 9% of the full set was active somewhere. Unless noted, calls come from the whole dose curve; as a rule, active = well fitted curve in the direction sought with a large enough effect; inconclusive = small, poorly fitted or top-dose-only effect, or another doubt; inactive = no such curve, though single readings can be large; an effect the other way counts as inactive or inconclusive. Unless noted, % is set by controls: 0 for no effect and ±100 for the full control effect; potency is the fitted concentration of half-maximal effect.

SMILES | KinaseGlo FLuc | Lamin A splicing | HPGD block | ALDH1A1 inh | IMPase Li inh
O=C1CC(Sc2nnc(-c3ccccc3O)o2)C(=O)N1c1ccccc1 (stereo not given) | 1% | 8% | ? | 3.5µM* | -15%[38.3 µM]
Cc1ccc(N2C(=O)[C@@H]3[C@H](C2=O)[C@H]2C=CC=NN2[C@@H]3C(=O)Nc2ccc(Cl)cc2)cc1 | 0% | 8% | 35µM* | 7.9µM* | -13%[38.3 µM]
NNC(=O)c1nc[nH]c1C(=O)Nc1ccccc1[N+](=O)[O-] | -4% | -8%[46 µM] | · | 0.79µM* | 18%
O=C(N/N=C/c1cccc(OC(=O)c2ccco2)c1)c1ccc(F)cc1 | 6% | 8% | -4% | ? | 20%
CCc1ccccc1NC(=O)CSc1nc(-c2ccccc2)nn1C(=O)c1cccc([N+](=O)[O-])c1 | 0% | 8% | 13µM* | -3% | -1%[38.3 µM]
C1CCC2(CC1)C1=C(CCCC1)Nc1nnnn12 | -2% | 9% | 2% | 28µM* | 4%[38.3 µM]
CCn1c(SCC(=O)Nc2cc(S(=O)(=O)N3CCOCC3)ccc2OC)nnc1-c1ccncc1 | 1% | 13%[46 µM] | · | 4% | 1%
CCC(CO)NCc1sccc1C (stereo not given) | -3% | 17%[46 µM] | · | 20µM* | 32%
CCOc1ccc(NC(=S)NN(C)C(=S)Nc2ccc(OCC)cc2)cc1 | -6% | ? | -14% | 28µM* | -1%
CCOC(=O)c1c(NC(=O)C2=C(C)NC(=S)NC2c2ccc(CC)cc2)sc(C)c1C (stereo not given) | -2% | ? | ? | 28µM* | -1%
CCOC(=O)C1CC2CC(C1)CN(C(=O)C1CCCCC1)C2 (stereo not given) | 0% | 14%[46 µM] | · | -3% | 4%
CNC(=S)N1N=C(c2ccc(Br)cc2)CC1c1ccc(OC)cc1 (stereo not given) | -5% | ? | 35µM* | 7.1µM* | -1%
O=C(CN1CC(c2ccccc2)CC1=O)N/N=C/c1cc(Br)ccc1O (stereo not given) | 3% | ? | ? | 25µM* | -22%
Cc1ccc(SCCC(=O)OCn2nnc3ccccc3c2=O)cc1 | 7% | ? | · | 15µM* | 5%
O=C(NCC1(c2ccccc2)CCCC1)c1cccc(Br)c1 | 1% | -2% | -6% | -6% | 26%[38.3 µM]
Cc1ccc(N2C(=O)CC(Sc3ncccc3C(=O)O)C2=O)cc1 (stereo not given) | 2% | · | · | -14% | 2%
O=C(CSc1nc2c([nH]c3ccccc32)c(=O)n1-c1ccccc1)Nc1ccc2c(c1)OCO2 | · | 5%[46 µM] | · | · | ·
CC(Sc1ccc2c(c1)OCCO2)C(=O)Nc1ccc(N2CCOCC2)cc1 (stereo not given) | -2% | · | · | 4% | 27%
CSc1ccc(S(=O)(=O)Nc2ccc(S(=O)(=O)Nc3ccc(C)cc3)cc2)cc1 | 2% | -6% | -6% | 8.9µM* | 21%[38.3 µM]
Cc1ccccc1OCC(=O)Nc1ccc2nc(SCC(=O)N(C)c3ccccc3)sc2c1 | · | 4%[46 µM] | · | · | ·
COc1ccc(C2NC(=S)NC3=C2CCCC3=C2SCCS2)cc1 (stereo not given) | 2% | -9%[9.22 µM] | · | ? | 8%
CCOC(=O)c1ccccc1NC(=O)CN(c1ccccc1C)S(C)(=O)=O | 0% | 3% | -12% | -15% | 36%[38.3 µM]
O=C(c1ccccc1)N1CCN(c2ccc([N+](=O)[O-])c(N3CCOCC3)c2)CC1 | -2% | -6% | -9% | 0.89µM* | -6%
COc1cc(C(=O)Nc2ccc(Br)cc2C(=O)c2cc(OC)c(OC)c(OC)c2)cc(OC)c1OC | -4% | ? | -13% | 1% | -16%[38.3 µM]
O=C(COc1ccc(F)cc1)NN1C(=O)CSC1=S | 1% | 21%[46 µM] | · | 11% | 3%
SMILES | KinaseGlo FLuc | Lamin A splicing | HPGD block | ALDH1A1 inh | IMPase Li inh
O=C(c1ccco1)N1CCC2(CCCN(C(c3ccccc3)c3ccccc3)C2)CC1 | 1% | · | -10% | ? | 29%
Cc1ccc(S(=O)(=O)CCNC(=O)Cc2ccc(Cl)cc2)cc1 | -1% | 13%[46 µM] | · | 12% | 4%
NC(=O)C1CCN(C(=S)NCc2ccc3c(c2)OCO3)CC1 | 0% | 32%[46 µM] | · | 2% | 7%
COc1cccc(Nc2sc(C(=O)c3ccc(F)cc3)c(N)c2C(=O)NCc2ccc(C)cc2)c1 | · | -9%[46 µM] | · | · | ·
O=c1oc2ccccc2cc1-c1nc2c(s1)CCCC2 | 11µM* | ? | ? | ? | -19%[38.3 µM]
O=C(NCc1ccccc1)c1nc(-c2ccc(Cl)cc2)n2c1CCCCC2 | · | -17%[46 µM] | · | · | ·
Nn1c(=O)c2ccccc2n2c(SCc3ccc(C(F)(F)F)cc3)nnc12 | 14% | -2% | 11µM* | 22µM* | 14%[38.3 µM]
CCOc1ccccc1NC(=O)N1CCC(C(=O)c2ccc(F)cc2)CC1 | -1% | -12% | -10% | 5µM* | 26%[38.3 µM]
O=C1CCCCCN1CSc1nc2ccccc2s1 | -2% | 6% | -24% | 13µM* | 27%[38.3 µM]
Cc1ccsc1C(=O)N/N=C/C=C/c1ccccc1[N+](=O)[O-] | -2% | -1% | -13% | ? | 34%[38.3 µM]
Cc1nn(-c2nc3ccccc3[nH]2)c(=O)c2ccccc12 | 1.4µM* | -9%[46 µM] | · | -9% | 9%
Cc1c(CCOC(=O)C23CC4CC(CC(C4)C2)C3)sc[n+]1CC#N | · | · | · | 13µM* | 3%
COc1nc(NCCO)nc(Nc2ccc([N+](=O)[O-])cc2)n1 | 7% | -12% | 20µM* | ? | -5%
COCCn1c(=O)c(-c2ccc(Cl)cc2)nc2cnc(OC)nc21 | 1% | · | -27% | ? | 3%
COc1ccccc1S(=O)(=O)Nc1cc(S(=O)(=O)N2CCCCC2)ccc1N1CCOCC1 | 2% | -16%[46 µM] | · | 13µM* | 13%
c1ccc(CNc2nc3ccccc3[nH]2)cc1 | 8% | 1% | -13% | 4% | -6%[38.3 µM]
Cc1ccc2c(C(=O)CN3CCN(C4CCCCC4)CC3)c(C)[nH]c2c1 | -2% | -3% | -15% | 13µM* | 1%[38.3 µM]
Cc1nn(CC2CC2)c(=O)n1-c1ccc(F)cc1 | 0% | ? | · | 7% | 3%
Cc1ccccc1NC(=O)C1CCN(c2cc(-c3ccccc3)nc3ncnn23)CC1 | 0% | ? | ? | ? | 8.9µM*
COc1ccc(CNC(=O)c2ccc3c(=O)n(CCCN4CCCC4=O)c(=S)[nH]c3c2)cc1 | -2% | -9%[46 µM] | · | 28µM* | 6%
O=C(Nc1ccc2c(c1)S(=O)(=O)N=C1CCCCCN12)c1ccccc1Cl | -1% | 5%[46 µM] | · | ? | 8%
COc1ccc(Cl)cc1NC(=O)COC(=O)CNC(=O)c1ccc([N+](=O)[O-])c(C)c1 | -1% | -6% | -20% | 9% | -7%
